Data: PubChem BioAssay (Tox21)
Where “and” joins values, the source holds several entries; their conditions need not be identical. Equal entries are not always repeated. Some compounds were tested as several samples or in several runs, with calls that do not always agree. Calls of active or inactive are those of the source. Entries that show only a call come without a potency. Unless noted, calls come from the whole dose curve; as a rule, active = well fitted curve in the direction sought with a large enough effect in the repeat runs; inconclusive = weak or mixed curves; inactive = no such curve, though single readings can be large; an effect the other way counts as inactive or inconclusive.

How the values were obtained:
[1] = qHTS assay to identify small molecule antagonists of the thyroid receptor (TR) signaling pathway (AID 743065); note: nearly all actives have a fitted effect of over 55% in size; note: potency is the fitted concentration of half-maximal effect
In short: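 GH3.TRE-Luc rat pituitary cells (two TREs driving luciferase) were dosed with compound, then stimulated with 1 nM T3 (final) for 23.5 h at 37 C. ONE-Glo luminescence was the read-out, with CellTiter-Fluor fluorescence as the cytotoxicity counter-screen.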

[2] = tested on: thyroid hormone receptor (rat, GH3 cells); assay: qHTS assay to identify small molecule agonists of the thyroid receptor (TR) signaling pathway (AID 743066; calls by dose curve)
[3] = target: Estrogen receptor (Homo sapiens) (UniProt P03372); assay: qHTS assay to identify small molecule antagonists of the estrogen receptor alpha (ER-alpha) signaling pathway (AID 743069; active = well fitted curve in the direction sought with a large enough effect in the signal ratio in the repeat runs, not every such curve was filed as active; inconclusive = weak or mixed curves, or effect the other way; inactive = no such curve, though single readings can be large or run the other way; the % refers to the signal ratio)
In short: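 Beta-lactamase FRET fluorescence is read after 2 hr at room temperature with LiveBLAzer B/G substrate. Before that, ER-alpha-bla HEK293 cells sit 4 hr after plating, then receive compound plus 17beta-estradiol and incubate 18 hr at 37C.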

[4] = qHTS assay to identify small molecule antagonists of the estrogen receptor alpha (ER-alpha) signaling pathway - cell viability counter screen (AID 743074; calls by dose curve;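 note: HEK293 cells carrying ER-alpha-UAS-bla reporter stimulated with 17beta-estradiol; nearly all actives have a fitted effect of over 45% in size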)
[5] = target: Estrogen receptor (Homo sapiens) (UniProt P03372); assay: qHTS assay to identify small molecule agonists of the estrogen receptor alpha (ER-alpha) signaling pathway (AID 743075; calls by dose curve;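 note: HEK293 GripTite cells with ER-alpha and UAS-driven beta-lactamase reporter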; note: potency is the fitted concentration of half-maximal effect)
[6] = target: Estrogen receptor (Homo sapiens) (UniProt P03372); assay: qHTS assay to identify small molecule agonists of the estrogen receptor alpha (ER-alpha) signaling pathway using the BG1 cell line (AID 743079); settings: BG1Luc4E2 cells, ERE-luciferase agonist, 22 h; activation: at 70.3 µM (top of the series); note: nearly all actives have a fitted effect of over 20% in size; note: potency is the fitted concentration of half-maximal effect
[7] = qHTS assay to identify small molecule antagonists of the estrogen receptor alpha (ER-alpha) signaling pathway using the BG1 cell line (AID 743080; calls by dose curve;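 note: BG1 cells stimulated with 17beta-estradiol alongside compound; nearly all actives have a fitted effect of over 25% in size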)
In short: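 Readout is ONE-Glo luminescence, taken 30 min at room temperature after reagent addition, preceded by a CellTiter-Fluor viability read; BG1-Luc-4E2 cells had received compound and 17beta-estradiol for 21.5 h at 37 C.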

[8] = qHTS assay to identify small molecule antagonists of the estrogen receptor alpha (ER-alpha) signaling pathway using the BG1 cell line - cell viability counter screen (AID 743081);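 note: compound given together with 17beta-estradiol as the ER stimulus; nearly all actives have a fitted effect of over 45% in size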
[9] = target: Aromatase (Homo sapiens) (UniProt P11511); assay: qHTS assay to identify aromatase inhibitors (AID 743083); note: nearly all actives have a fitted effect of over 55% in size
[10] = qHTS assay to identify aromatase inhibitors - cell viability counter screen (AID 743084);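 note: cells stimulated with testosterone during compound exposure; nearly all actives have a fitted effect of over 55% in size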
[11] = target: Aryl hydrocarbon receptor (Homo sapiens) (UniProt P35869); assay: qHTS assay to identify small molecule that activate the aryl hydrocarbon receptor (AhR) signaling pathway (AID 743085); note: nearly all actives have a fitted effect of over 15% in size; note: potency is the fitted concentration of half-maximal effect;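 for activation: HG2L7.5c1 human HepG2 liver cells with stably integrated DRE-driven firefly reporter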
In short: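 Cell line HG2L7.5c1 (human hepatoma, 20× DRE-luc). Plated, 5 h 37C, compound/DMSO added, 24 h 37C. CellTiter-Fluor 30 min 37C → fluorescence; then ONE-Glo 30 min RT → luminescence.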

[12] = qHTS assay to identify small molecule that activate the aryl hydrocarbon receptor (AhR) signaling pathway - cell viability counter screen (AID 743086);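 note: HepG2 liver cells carrying the AhR DRE luciferase reporter; nearly all actives have a fitted effect of over 45% in size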
In short: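 HepG2-AhR-luc (HG2L7.5c1) cells, 4000/well, treated 24 h at 37 C with compound; viability measured as CellTiter-Fluor fluorescence after 30 min in the same wells as the luciferase read.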

[13] = target: Peroxisome proliferator-activated receptor gamma (Homo sapiens) (UniProt P37231); assay: qHTS assay to identify small molecule agonists of the peroxisome proliferator-activated receptor gamma (PPARg) signaling pathway (AID 743094; active = well fitted activation curve with a large enough effect in the signal ratio in the repeat runs, not every such curve was filed as active; inconclusive = weak or mixed curves, or effect the other way; inactive = no such curve, though single readings can be large or run the other way; the % refers to the signal ratio)
In short: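 Cell-based bla reporter, HEK293H background, PPARg-driven UAS. Pre-incubation 5 h, 37C, 5% CO2. Compound 17 h, 37C. Substrate 1 h RT; fluorescence.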

[14] = qHTS assay to identify small molecule phospholipidosis (PLD) inducers (AID 1259344; active = well fitted curve in the direction sought with a large enough effect; inconclusive = small, poorly fitted or top-dose-only effect, or another doubt; inactive = no such curve, though single readings can be large; an effect the other way counts as inactive or inconclusive)
In short: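 Read-out is LipidTOX Red fluorescence (ex 595/em 615) imaged in HepG2 cells after 24 h compound exposure at 37 C, with Hoechst nuclear counterstain (ex 352/em 461) allowing per-cell normalisation.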

[15] = qHTS assay to identify small molecule antagonists of the thyroid receptor (TR) signaling pathway - cell viability counter screen (AID 743064); note: nearly all actives have a fitted effect of over 50% in size; note: potency is the fitted concentration of half-maximal effect
In short: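 Fluorescence from CellTiter-Fluor, added after 23.5 h exposure at 37 °C, reported viability of GH3.TRE-Luc cells co-treated with compound and 1 nM T3. Measured in the same wells as the luciferase TR readout.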

[16] = target: Nuclear receptor subfamily 1 group I member 2 (Rattus norvegicus) (UniProt Q9R1A7); assay: Rat pregnane X receptor (rPXR) activation by small molecules, qHTS assay (AID 1346983); settings: rPXR luciferase reporter cells, One-Glo luminescence, 24 h; max activation: stronger effect = higher value; note: nearly all actives have a fitted effect of over 20% in size; note: potency is the fitted concentration of half-maximal effect
In short: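 Cell-based rPXR activation assay: rPXR cells, 2,000 per well, rested 5hr at 37 C, then exposed to compounds in DMSO for 24 hr at 37 C. Luciferase activity read by One-Glo luminescence after 30 min at room temperature.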

[17] = target: Nuclear receptor subfamily 1 group I member 2 (Homo sapiens) (UniProt O75469); assay: CYP3A4 induction through human pregnane X receptor (PXR) by small molecules, qHTS assay (AID 1346984); note: nearly all actives have a fitted effect of over 40% in size; note: potency is the fitted concentration of half-maximal effect
In short: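 Human PXR activation is tracked via CYP3A4 promoter-luciferase in DPX-2 (HepG2) cells. Compounds treat cells for 24hr at 37C, and luminescence is read after One-Glo.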

[18] = target: Nuclear receptor subfamily 1 group I member 2 (Homo sapiens) (UniProt O75469); assay: Human pregnane X receptor (PXR) activation by small molecules, qHTS assay (AID 1346985); note: nearly all actives have a fitted effect of over 40% in size; note: potency is the fitted concentration of half-maximal effect
In short: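 DPX-2 cells (HepG2 co-transfected with a PXR response element and a CYP3A4-promoter luciferase construct) were seeded at 2,000 per well, rested 5 hr at 37C, then exposed to DMSO-dissolved compounds for 24 hr. Activation was read as luciferase luminescence.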

Chain of Aryl hydrocarbon receptor (Homo sapiens) (P35869 whole entry, looked up): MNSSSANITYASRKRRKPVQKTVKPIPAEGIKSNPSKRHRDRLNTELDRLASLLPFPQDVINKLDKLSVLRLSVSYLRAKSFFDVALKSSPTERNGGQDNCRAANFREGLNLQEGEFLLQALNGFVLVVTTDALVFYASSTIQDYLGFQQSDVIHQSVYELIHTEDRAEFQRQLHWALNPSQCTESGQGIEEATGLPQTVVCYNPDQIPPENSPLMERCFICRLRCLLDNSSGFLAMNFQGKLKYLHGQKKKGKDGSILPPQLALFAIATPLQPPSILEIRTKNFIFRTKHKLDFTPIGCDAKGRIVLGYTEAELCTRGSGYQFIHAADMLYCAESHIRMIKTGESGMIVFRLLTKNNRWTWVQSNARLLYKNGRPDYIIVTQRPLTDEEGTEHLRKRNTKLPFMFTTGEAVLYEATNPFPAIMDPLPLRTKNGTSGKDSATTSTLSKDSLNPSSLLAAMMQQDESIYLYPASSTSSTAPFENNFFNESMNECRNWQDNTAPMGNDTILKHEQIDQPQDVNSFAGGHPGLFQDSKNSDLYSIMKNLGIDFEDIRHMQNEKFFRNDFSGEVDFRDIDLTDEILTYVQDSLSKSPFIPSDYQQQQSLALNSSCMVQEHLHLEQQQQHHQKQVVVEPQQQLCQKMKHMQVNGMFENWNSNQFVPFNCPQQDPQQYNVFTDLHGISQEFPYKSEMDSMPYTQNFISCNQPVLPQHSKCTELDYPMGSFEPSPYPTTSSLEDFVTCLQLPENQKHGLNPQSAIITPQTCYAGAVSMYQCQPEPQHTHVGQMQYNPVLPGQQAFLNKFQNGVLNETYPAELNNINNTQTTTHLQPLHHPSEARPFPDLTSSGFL
Chain of Estrogen receptor (Homo sapiens) (P03372 whole entry, looked up): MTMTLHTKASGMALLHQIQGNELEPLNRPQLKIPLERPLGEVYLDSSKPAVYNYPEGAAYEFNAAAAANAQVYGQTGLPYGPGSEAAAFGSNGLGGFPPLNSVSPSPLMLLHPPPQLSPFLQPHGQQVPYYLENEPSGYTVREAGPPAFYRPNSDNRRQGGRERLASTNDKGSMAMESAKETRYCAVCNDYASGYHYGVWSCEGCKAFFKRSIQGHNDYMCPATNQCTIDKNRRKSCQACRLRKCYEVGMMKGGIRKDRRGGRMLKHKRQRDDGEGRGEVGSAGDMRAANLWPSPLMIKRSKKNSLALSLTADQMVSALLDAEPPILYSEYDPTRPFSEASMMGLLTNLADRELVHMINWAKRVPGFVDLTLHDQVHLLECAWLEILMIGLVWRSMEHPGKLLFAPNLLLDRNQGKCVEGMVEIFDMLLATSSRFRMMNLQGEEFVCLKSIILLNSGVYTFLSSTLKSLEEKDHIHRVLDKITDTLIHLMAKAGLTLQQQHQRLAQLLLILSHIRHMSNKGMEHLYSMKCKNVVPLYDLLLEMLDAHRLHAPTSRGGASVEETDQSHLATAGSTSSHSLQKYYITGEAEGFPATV
Chain of Nuclear receptor subfamily 1 group I member 2 (Rattus norvegicus) (Q9R1A7 whole entry, looked up): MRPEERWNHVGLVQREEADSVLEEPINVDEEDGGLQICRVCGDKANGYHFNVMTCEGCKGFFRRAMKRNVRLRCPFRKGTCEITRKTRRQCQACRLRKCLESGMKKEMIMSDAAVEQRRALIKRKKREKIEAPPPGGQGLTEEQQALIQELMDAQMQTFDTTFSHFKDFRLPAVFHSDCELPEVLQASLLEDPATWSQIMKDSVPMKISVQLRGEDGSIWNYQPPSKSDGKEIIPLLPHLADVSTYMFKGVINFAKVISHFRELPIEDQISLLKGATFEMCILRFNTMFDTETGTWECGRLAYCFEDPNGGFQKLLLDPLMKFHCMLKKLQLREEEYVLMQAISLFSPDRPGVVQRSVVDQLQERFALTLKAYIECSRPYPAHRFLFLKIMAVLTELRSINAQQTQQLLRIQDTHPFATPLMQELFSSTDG
Chain of Aromatase (Homo sapiens) (P11511 whole entry, looked up): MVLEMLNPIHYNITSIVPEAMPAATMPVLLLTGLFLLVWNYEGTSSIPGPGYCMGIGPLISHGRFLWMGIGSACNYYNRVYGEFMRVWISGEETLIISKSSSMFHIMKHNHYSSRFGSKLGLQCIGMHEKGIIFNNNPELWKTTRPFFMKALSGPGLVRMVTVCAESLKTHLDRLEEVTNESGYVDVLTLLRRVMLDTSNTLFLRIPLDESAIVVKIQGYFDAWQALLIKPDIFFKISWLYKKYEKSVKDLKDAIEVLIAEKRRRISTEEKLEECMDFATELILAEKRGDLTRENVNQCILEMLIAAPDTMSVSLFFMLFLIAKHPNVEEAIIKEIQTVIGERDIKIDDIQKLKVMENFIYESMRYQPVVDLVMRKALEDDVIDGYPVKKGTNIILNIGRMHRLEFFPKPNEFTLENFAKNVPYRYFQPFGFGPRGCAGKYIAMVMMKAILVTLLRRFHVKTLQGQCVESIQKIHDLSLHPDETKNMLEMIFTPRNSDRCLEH
Chain of Peroxisome proliferator-activated receptor gamma (Homo sapiens) (P37231 whole entry, looked up): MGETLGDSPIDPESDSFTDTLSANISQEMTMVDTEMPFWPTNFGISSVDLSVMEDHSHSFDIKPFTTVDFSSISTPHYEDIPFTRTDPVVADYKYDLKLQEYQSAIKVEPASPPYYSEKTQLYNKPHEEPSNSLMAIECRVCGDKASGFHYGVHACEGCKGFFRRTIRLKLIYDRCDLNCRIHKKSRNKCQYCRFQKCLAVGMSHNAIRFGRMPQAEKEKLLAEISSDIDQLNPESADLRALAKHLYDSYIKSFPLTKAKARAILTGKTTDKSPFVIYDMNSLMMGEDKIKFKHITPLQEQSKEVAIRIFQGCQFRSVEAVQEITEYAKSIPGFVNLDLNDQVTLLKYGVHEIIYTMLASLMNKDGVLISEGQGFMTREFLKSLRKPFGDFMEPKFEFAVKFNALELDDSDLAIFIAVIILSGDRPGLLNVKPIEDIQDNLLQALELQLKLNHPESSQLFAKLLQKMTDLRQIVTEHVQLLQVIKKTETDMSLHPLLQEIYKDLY

SMILES	Potency [1]	Potency [2]	Potency [3]	Potency [4]	Potency [5]	Potency [6]	Potency [7]	Potency [8]	Potency [9]	Potency [10]	Potency [11]	Potency [12]	Potency [13]	Potency [14]	Potency [15]	PLD induction [14]	max activation [16]	Potency [17]	Potency [18]	Potency [16]
O=C(NCCNCC(O)COc1ccc(O)cc1)N1CCOCC1 (stereo unspecified)	inactive	inactive	inactive	inactive	inactive	inactive	inactive	inactive	inactive	inactive	inactive	inactive	inactive	inactive						
CCCC(=O)N1CCCN(c2nc(N)c3cc(OC)c(OC)cc3n2)CC1	inactive	inactive	inactive	inactive	inactive		inactive	inactive	inactive	inactive	5.31 µM (active)			inactive						
COC1=C(C(=O)O)N2C(=O)[C@@H](NC(=O)[C@H](N)C3=CCC=CC3)[C@H]2SC1			inactive		inactive	inactive	inactive	inactive	inactive	inactive	inactive	inactive	inactive	inactive	inactive					
C=C[C@]1(C)C[C@@H](OC(=O)CO)[C@]2(C)[C@H](C)CC[C@]3(CCC(=O)[C@H]32)[C@@H](C)[C@@H]1O					inactive	inactive	inactive		inactive	inactive	inactive	inactive	inactive	inactive	inactive					
OC[C@H]1O[C@@H](n2cnc3c2NC=NC[C@H]3O)C[C@@H]1O	inactive	inactive	inactive	inactive	inactive	inactive	inactive	inactive	inactive	inactive	inactive	inactive	inactive	inactive						
O=C(Cn1c(=O)sc2ccc(Cl)cc21)N1CCN(CCO)CC1				inactive				inactive	inactive	inactive	inactive	inactive	inactive		inactive	3.19% [at 7.66 µM] (inactive)				
CN1[C@@H]2CC[C@H]1CC(OC(c1ccccc1)c1ccccc1)C2 (stereo partly specified)	13.3 µM (active) and 23.7 µM (active) and 11.9 µM (active)	inactive		inactive	inactive	inactive	inactive	inactive	inactive	inactive	inactive	inactive	inactive		16.8 µM (active) and 26.6 µM (active)		-1.01% (inactive) and 0.643% (inactive) and -2.69% (inactive)	inactive and 14.1 µM (active)	inactive	
NC[C@@H]1O[C@H](O[C@H]2[C@@H](O)[C@H](O[C@@H]3[C@@H](O)[C@H](N)C[C@H](N)[C@H]3O[C@H]3O[C@H](CN)[C@@H](O)[C@H](O)[C@H]3N)O[C@@H]2CO)[C@H](N)[C@@H](O)[C@@H]1O			inactive	inactive	inactive	inactive		inactive	inactive	inactive	inactive		inactive	inactive						
CC(O)[C@@H]1NC(=O)[C@H](CCCCN)NC(=O)[C@@H](Cc2c[nH]c3ccccc23)NC(=O)[C@H](Cc2ccccc2)NC(=O)[C@@H](NC(=O)[C@H](N)Cc2ccccc2)CSSC[C@@H](C(=O)N[C@H](CO)[C@@H](C)O)NC1=O (stereo partly specified)				inactive	inactive		inactive	inactive	inactive	inactive	inactive	inactive	inactive	inactive						
Clc1ccc(COC(Cn2ccnc2)c2ccc(Cl)cc2Cl)c(Cl)c1 (stereo unspecified)			inactive	inactive	inactive	inactive		inactive		inactive		inactive	inactive	inactive						
CCN(CC)CCOc1ccc(-c2nc3cc(Cl)ccc3s2)cc1	6.68 µM (active)			inactive	inactive			inactive	inactive		8.41 µM (active)				8.41 µM (active)			12.6 µM (active)	10 µM (active)	0.794 µM (active)
CN1CCc2c(c3ccccc3n2Cc2ccccc2)C1		inactive						inactive	inactive	inactive	inactive	inactive	inactive	inactive						
CN1CC(O)c2cc(N=NC(N)=O)c(O)cc21 (stereo unspecified)			inactive	inactive	inactive	inactive	inactive	inactive	inactive		inactive		inactive	inactive						
COc1ccc(CCNCC(O)COc2cccc(C)c2)cc1OC (stereo unspecified)		inactive		inactive	inactive	inactive	inactive	inactive	inactive	inactive	inactive	inactive	inactive	inactive						
O=C(Nc1ccc(/C=C/c2ccc(NC(=O)c3cc(S(=O)(=O)O)c4cccnc4c3O)cc2S(=O)(=O)O)c(S(=O)(=O)O)c1)c1cc(S(=O)(=O)O)c2cccnc2c1O		inactive	inactive	inactive	inactive	inactive	inactive	inactive	inactive		inactive	inactive	inactive			-0.0305% [at 7.66 µM] (inactive)				
N[C@@H](C(=O)N[C@@H]1C(=O)N2C(C(=O)O)=C(CSc3cn[nH]n3)CS[C@H]12)c1ccc(O)cc1				inactive				inactive	inactive	inactive	inactive	inactive	inactive	inactive						
CCCCCCCCCCCCCCCCCCCCCC(=O)Nc1ccn([C@@H]2O[C@H](CO)[C@@H](O)[C@@H]2O)c(=O)n1	18.8 µM (active)	inactive		inactive				inactive	inactive	inactive	inactive	inactive	inactive				-4.2% (inactive)	inactive	inactive	
CCCCC(F)(F)[C@@]1(O)CC[C@H]2[C@@H](CC(=O)[C@@H]2CCCCCCC(=O)O)O1				inactive		inactive		inactive		inactive	inactive	inactive		inactive						
C[C@]12C=CC(=O)N[C@@H]1CC[C@@H]1[C@@H]2CC[C@]2(C)[C@@H](C(=O)Nc3cc(C(F)(F)F)ccc3C(F)(F)F)CC[C@@H]12		inactive			inactive			inactive	inactive	inactive	inactive	inactive	inactive		inactive		-1.05% (inactive)	inactive	inactive	
COc1cc2[nH]c(C)c(CCN3CCN(c4ccccc4)CC3)c2cc1OC		inactive	inactive	inactive	inactive	inactive	inactive	inactive	inactive		inactive		inactive	inactive						
CC(O)[C@H]1CC[C@H]2[C@@H]3CC[C@@H]4C[C@@H](O)CC[C@]4(C)[C@H]3CC[C@]12C (stereo partly specified)	inactive	inactive	inactive	inactive	3.38 µM [inconclusive] (active)	9.44 µM (active)	inactive	inactive	inactive	inactive	inactive	inactive	inactive		inactive		2.94% (inactive)	inactive	inactive	
Nc1c(Br)cc(Br)cc1CNC1CCC(O)CC1 (stereo unspecified)				inactive	inactive	inactive	inactive	inactive	inactive	inactive	inactive	inactive	inactive	inactive						
COc1ccc2c(c1)OC(C)(C)C(c1ccccc1)C2c1ccc(OCCN2CCCC2)cc1 (stereo unspecified)	9.44 µM (active)					inactive	inactive	inactive		inactive	inactive				10.6 µM (active)		-6.65% (inactive)	inactive	15.8 µM (active)	
C[N+]1(C)CCN(CC(O)(c2ccccc2)C2CCCCC2)CC1 (stereo unspecified)				inactive				inactive	inactive	inactive	inactive	inactive		inactive						
C[C@]12CCC(=O)C[C@@H]1CC[C@@H]1[C@@H]2CC[C@]2(C)C=CC[C@@H]12		inactive		inactive	8.49 µM [inconclusive] (active)	11.9 µM (active)	inactive	inactive	inactive	inactive		inactive	inactive				-0.035% (inactive)	inactive	inactive	
COC(=O)CCC(=O)CN			inactive	inactive	inactive	inactive	inactive	inactive	inactive	inactive	inactive			inactive						
CN(C)CC/C=C1/c2ccccc2CSc2ccccc21	9.02 µM (active)	inactive	inactive	inactive	inactive	inactive	inactive	inactive	inactive	inactive	inactive		inactive		4.52 µM (active)		-3.65% (inactive)	inactive	inactive	
